Bioassay records: PubChem, several laboratories
The list is not random: actives were taken first. Their share in the collection is about 10%.
ROMK mod: human ROMK K+ channel modulation, primary screen. P48048. Tet-inducible ROMK, thallium flux fluorescence; actives lie on both sides. B-score at 10 µM. 130,000 compounds, 2% hits;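 active = signal ratio slope over the read window, or its plate-corrected B-score, at least 3 SD from the plate mean, either direction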;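 note: B-score of the F/F0 ratio slope over 7 to 12 s after thallium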
bCat KO growth: beta-catenin-lacking colon tumor cell growth suppression; viability, % at 10 µM; HCT116 beta-catenin knockout viability, CellTiter-Glo, 60 h; hits give low values; AID 818; 140,000 compounds, 1.5% hits;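 active = viability at or under a set limit, the compound median less 4 SD, cut at about 6% in these data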
Insulin prom inh: TRM-6 insulin promoter activity inhibition. TRM-6 cells (human fetal islet line), insulin promoter-eGFP reporter, imaging; reporter expression induced with tamoxifen. inhibition, % at 2 µM. 130,000 compounds, 0.9% hits;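 active = inhibition above the mean plus 3 SD, with well images judged a real hit on visual review, cut at about 60% in these data, passing the limit was not always enough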
HCT116 PTEN-null: growth suppressors of cells with PTEN tumor suppressor deletion; HCT116 PTEN-null viability, CellTiter-Glo, 60 h; hits give low values; viability, % at 10 µM; 140,000 compounds, 1.2% hits;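 active = viability at or below a set limit, 4 SD under the median of all tested compounds, cut at about 3.7% in these data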;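 note: PTEN knockout HCT116 line with beta catenin targeted HCT116 as companion control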
L major viab: inhibitors of Leishmania major promastigote growth; Leishmania major promastigotes, resazurin fluorescence viability; inhibition, % at 10 µM; 200,000 compounds, 9% hits; AID 1063; in the data active = inhibition above about 50%;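 note: promastigotes grown with compound for 44 hours at 28 °C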
p97 inhibitor: blocks human p97 ATPase activity | inhibition, % at 8 µM | AID 1481 | recombinant p97 ATPase, Kinase-Glo ATP luminescence, 3 h | 220,000 compounds, 0.42% hits; in the data active = inhibition above about 15%
Target sequence (P55072 whole entry, looked up): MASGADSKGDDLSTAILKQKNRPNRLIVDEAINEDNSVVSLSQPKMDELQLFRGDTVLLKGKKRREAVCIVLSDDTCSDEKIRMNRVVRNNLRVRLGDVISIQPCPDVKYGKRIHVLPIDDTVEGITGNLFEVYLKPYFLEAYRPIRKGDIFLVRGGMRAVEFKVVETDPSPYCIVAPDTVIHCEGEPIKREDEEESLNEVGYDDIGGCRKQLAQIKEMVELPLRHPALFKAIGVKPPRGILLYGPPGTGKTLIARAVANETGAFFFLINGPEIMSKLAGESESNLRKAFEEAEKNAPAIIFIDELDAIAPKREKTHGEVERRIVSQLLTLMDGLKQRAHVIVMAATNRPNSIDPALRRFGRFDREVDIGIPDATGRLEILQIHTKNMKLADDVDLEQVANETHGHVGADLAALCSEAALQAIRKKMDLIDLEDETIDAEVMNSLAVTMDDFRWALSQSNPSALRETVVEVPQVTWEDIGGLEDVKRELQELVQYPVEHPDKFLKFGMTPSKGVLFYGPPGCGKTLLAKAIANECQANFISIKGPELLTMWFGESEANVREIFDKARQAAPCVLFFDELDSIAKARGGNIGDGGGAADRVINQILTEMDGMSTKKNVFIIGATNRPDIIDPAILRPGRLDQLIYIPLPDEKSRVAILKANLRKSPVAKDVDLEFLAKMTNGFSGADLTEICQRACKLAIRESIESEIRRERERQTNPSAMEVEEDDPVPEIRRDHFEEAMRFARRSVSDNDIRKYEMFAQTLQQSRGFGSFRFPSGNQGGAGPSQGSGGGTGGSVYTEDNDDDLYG
Numbers stand for hits; . = inactive; / = no result given.

SMILES	ROMK mod	bCat KO growth	Insulin prom inh	HCT116 PTEN-null	L major viab	p97 inhibitor
Cc1ccc2[nH]c3c(=O)n(Cc4ccco4)cnc3c2c1	/	/	/	/	/	.
Nc1nc(SCC(=O)Nc2c(Br)cc([N+](=O)[O-])cc2Br)n[nH]1	.	.	.	.	.	.
Cc1c(N2CCCC2)cc2c(c1NC(=O)c1ccccc1Cl)C(C)(C)CC2(C)C	/	/	/	/	/	.
Cn1nc(OCC(=O)O)cc1C(F)(F)F	/	/	/	/	/	.
C=CCN(CC=C)c1cnn(-c2nc3ccccc3[nH]2)c(=O)c1Cl	.	.	.	.	65	.
Cn1c(C(=O)NCCN2CCOCC2)cc2c(=O)n(C)c3ccccc3c21	/	.	/	.	.	.
O=C(CSc1nnc(CNc2ccc(F)cc2)o1)N1c2ccccc2Sc2ccccc21	/	.	.	.	65	.
SC(COCc1ccccc1)CN1CCN(Cc2ccc3c(c2)OCO3)CC1 (centres undefined)	/	.	/	.	58	.
CC(C)(C)N(Cc1ccccc1)C(=O)CSc1nnc(CNc2ccc(F)cc2)o1	.	.	.	.	100	.
CCn1c(SCC(=O)N2CCCc3ccccc32)nc2cccnc21	3.1	.	.	.	.	.
Cc1cc2cc(C)c3nnc(SCC(=O)Nc4ccc(S(=O)(=O)N5CCCCC5)cc4)n3c2cc1C	.	.	.	.	56	.
COc1ccc(Nc2nc(N3CCCC3)nc(N3CCCC3)n2)c(OC)c1	.	.	.	.	.	.
O=C(NCC(c1cccnc1)N1CCN(c2ccc(F)cc2)CC1)c1ccc2c(c1)OCO2 (centres undefined)	.	.	.	.	95	.
CCC(=O)N/N=C(\C)CC(=O)Nc1ccccc1-c1ccccc1	.	.	.	.	.	.
Cc1cc2c(N=O)c(NO)ccc2[nH]1	.	4.7	.	.	83	.
Cc1ccccc1NC(=S)NCCc1ccccc1	.	.	.	.	.	.
C/C(CC(=O)Nc1ccc2c(c1)OCO2)=N\NC(=O)OC(C)(C)C	.	/	/	/	.	.
CCCOc1ccc(C2C(C(=O)c3ccco3)=C(O)C(=O)N2CCN2CCOCC2)cc1OC (centres undefined)	.	.	.	.	.	.
NC(=O)Nn1c(CCC(=O)O)ccc1-c1ccc(F)cc1	/	.	.	.	.	.
CC1CCN(CCNC(=S)Nc2ccc(Cl)cc2)CC1	.	/	/	/	66	.
COC(=O)[C@@]1(Cc2ccc(OC)cc2)[C@H]2c3cc(C(=O)N4CCCC4)n(CCSCCO)c3C[C@H]2CN1C(=O)c1ccccc1	.	.	.	.	50.9	.
Cn1c(-c2ccccc2)cnc1SCC(=O)N1CCCc2ccccc21	.	.	.	.	77	.
CCOC(=O)c1nnc(-c2ccc(C)cc2)nc1Sc1ccc(Cl)cc1	.	.	/	.	53.6	.
CCN(C(=O)Cn1c(=O)n(-c2cc(OC)c(OC)c(OC)c2)c(=O)c2ccccc21)c1cccc(C)c1	.	/	.	/	.	.
O=C1CC(c2ccc(F)cc2)CC(O)=C1C=NCCN1CCNCC1 (centres undefined)	/	.	.	.	.	.
SMILES	ROMK mod	bCat KO growth	Insulin prom inh	HCT116 PTEN-null	L major viab	p97 inhibitor
Cc1ccc(Nc2nc(Nc3ccc(C)cc3)nc(SC3=NCCS3)n2)cc1	.	4.2	.	3.5	.	.
CCC(C)[C@H](NC(=O)NC1CCN(Cc2ccccc2)CC1)C(=O)OC (some centres undefined)	/	.	.	.	70	.
O=C(NC1(C(F)(F)F)NC(=O)N(c2ccc(F)cc2)C1=O)c1cccs1 (centres undefined)	/	.	.	.	.	.
Clc1ccc2c(NNc3ccccc3Cl)ccnc2c1	.	.	/	.	.	.
Cc1[nH]c2ccc(F)cc2c1CCN(Cc1ccncc1)C(=S)Nc1ccccc1	.	/	.	/	74	.
Cc1ccc(-n2c(SCC(=O)NC3CCS(=O)(=O)C3)nc3ccccc3c2=O)cc1 (centres undefined)	.	/	/	/	.	.
CCOc1ncccc1C(=O)NCc1ccccc1	/	.	.	.	54	.
COc1ccc2c(c1OC)C(=O)OC2C1c2c(cc3c(c2OC)OCO3)CCN1C (centres undefined)	/	.	.	.	.	.
Cc1c(N=c2c(=O)c3ccccc3c2=O)c(=O)n(-c2ccccc2)n1C	/	.	/	.	/	/
CCNc1nc(NC(C)C)nc(OCC)n1	.	.	72	.	.	.
CCOC(=O)c1c(C)cc(C)n2c1nc1ccccc12	/	.	75	.	.	.
CCN(CC)CCNC(=O)c1ccc(CS(=O)(=O)c2ccc(Br)cc2)o1	/	.	/	.	78	.
COc1ccccc1Nc1nc2nonc2nc1N1CCCCC1C (centres undefined)	.	.	.	.	91	.
COc1cccc(N/C(SCc2ccccc2F)=C(/C#N)C(=O)NCc2cccs2)c1	.	.	.	.	.	.
CC1CC(C)CN(C(=O)/C(=C\c2ccccc2)c2ccccc2)C1 (centres undefined)	.	.	.	.	95.9	.
CCCC(=O)NC(c1cccs1)c1cc(Cl)c2cccnc2c1O (centres undefined)	.	/	/	/	99	.
CCOC(=O)N1CCN(C(=S)Nc2ccc(C)c(C)c2)CC1	.	.	.	.	.	.
COCCNC(=O)CCCn1c(=O)c2cc(OC)c(OC)cc2n(CC(=O)NCCC2=CCCCC2)c1=O	.	/	75	/	.	.
O=[N+]([O-])c1ccc(/C=N/N=C/c2ccc([N+](=O)[O-])o2)o1	.	/	.	/	100.4	.
O=C(C1CC1)N1CCc2cc(S(=O)(=O)NC3CCN(Cc4ccccc4)CC3)ccc21	.	.	.	.	59	.
CCOc1ccc(NC(=S)N(CCc2c(C)[nH]c3ccc(C)cc23)Cc2ccncc2)cc1	.	.	.	.	70	.
Cc1ccc(-n2nc3c([n+]2[O-])CCc2c-3no[n+]2[O-])cc1	.	.	.	.	.	.
Cc1ccc(CN2CCN(Cc3ccc(-n4cccn4)cc3)CC2CCO)cc1 (centres undefined)	.	/	.	/	62	.
COc1ccc(/C=N/NC(C)(C)C)c(OC)c1	.	/	.	/	.	.
O=C(CC1Sc2ccccc2NC1=O)NCc1ccc(Cl)cc1 (centres undefined)	.	/	.	/	.	.
SMILES	ROMK mod	bCat KO growth	Insulin prom inh	HCT116 PTEN-null	L major viab	p97 inhibitor
OCCN1CCN(c2ncnc3c2c(-c2ccccc2)cn3-c2ccc(Br)cc2)CC1	.	/	/	/	.	.
CC(C)COC(=O)N(C)c1ccc(C(O)(C(F)(F)F)C(F)(F)F)cc1	/	.	.	.	100	.
CCc1cccc(CC)c1NC(=O)COC(=O)C1(c2ccc(Cl)cc2)CCCC1	/	.	/	.	.	.
Cc1ccc(S(=O)(=O)N/N=C\c2ccc3c(c2)OCO3)cc1	/	.	.	.	.	15.9
COc1cc2cc(C(c3nnnn3C3CCCCC3)N(C)C3CCCCC3)c(=O)[nH]c2cc1OC (centres undefined)	/	.	/	.	72	.
Nn1c(SCc2ccc(F)cc2)nnc1-c1ccncc1	/	/	/	/	/	.
